Where “and” joins values, the source holds several entries; their conditions need not be identical. Identical values can stand only once. The campaign covered roughly 16,000 compounds. About 5,700 (36%) were called active. Not shown: some 24% with an inconclusive outcome. Some of the results follow. A number with no mark means an inactive call. Calls follow the shape of the dose curve; as a rule, active = well fitted curve in the direction sought with a large enough effect; inconclusive = small, poorly fitted or top-dose-only effect, or effect the other way; inactive = no such curve, though single readings can be large or run the other way.
% is scaled to controls: 0 for no effect and ±100 for the full control effect.

The target in this test is Cytochrome P450 1A2 (Homo sapiens) (UniProt P05177). The test is described as follows: Cytochrome panel assay with activity outcomes. Particulars: recombinant CYP, pro-luciferin dealkylation, luminescence, p450-cyp1a2; series mostly up to 57.1 µM.
Chain of Cytochrome P450 1A2 (Homo sapiens) (P05177 whole entry, looked up): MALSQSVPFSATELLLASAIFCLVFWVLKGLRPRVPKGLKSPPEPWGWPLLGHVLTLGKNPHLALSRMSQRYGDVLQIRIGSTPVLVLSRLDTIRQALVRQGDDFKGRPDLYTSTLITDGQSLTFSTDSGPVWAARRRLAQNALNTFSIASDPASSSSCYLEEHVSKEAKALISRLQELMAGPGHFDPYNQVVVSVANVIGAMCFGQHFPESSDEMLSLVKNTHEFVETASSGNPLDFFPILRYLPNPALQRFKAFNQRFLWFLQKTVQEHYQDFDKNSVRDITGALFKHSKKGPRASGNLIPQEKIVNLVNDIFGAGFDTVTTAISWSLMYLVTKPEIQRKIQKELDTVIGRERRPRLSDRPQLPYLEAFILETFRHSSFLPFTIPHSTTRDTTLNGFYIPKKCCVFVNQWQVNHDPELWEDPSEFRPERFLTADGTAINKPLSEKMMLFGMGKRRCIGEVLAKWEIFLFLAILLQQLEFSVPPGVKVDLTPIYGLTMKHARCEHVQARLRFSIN
For the molecule `CC(=O)OCC1=C(C(=O)O)N2C(=O)[C@@H](NC(=O)Cc3cccs3)[C@@H]2SC1`, the AC50 result was “inactive”.
On to `CC(=O)Nc1ccc(NC(=O)C2CCN(S(=O)(=O)c3cccc4nonc34)CC2)cc1`, for which the AC50 result is “inactive”.
Regarding `CCOC(=O)C1=C(N)n2c(s/c(=C\c3ccco3)c2=O)=C(C(=O)OCC)C1c1ccco1` (stereo not given), the AC50 result was “inactive”.
Same read-out and setting: the result for `Nc1cc(Cl)nc(N/N=C/c2ccccc2[N+](=O)[O-])n1` reads 2 µM (active); that for `Cc1ccc(NC(=O)C(=O)NCc2ccc(/C=C(/C#N)C(=O)NCc3cccnc3)o2)cc1`, “inactive”.
The same measure, in the same setting: the result for `O=C(O)C1C2C=CC3(CN(Cc4ccccn4)C(=O)C13)O2` (stereo not given) reads “inactive”; that for `O=C(CCC(=O)c1cccs1)OCC(=O)N1CCN(C(=O)c2ccco2)CC1`, “inactive”.
For the molecule `Cc1cccc(NC(=O)CCSc2nc(C)cc(C)n2)c1`, the AC50 is 14.1 µM (active).
`CCN(CC)S(=O)(=O)c1cc(C(=O)OC)ccc1Cl`: the AC50 is 22.4 µM (active).
As for `Cc1ccccc1C(=O)c1c[nH]c(C(=O)NCC2CCCO2)c1` (stereo not given), the AC50 was 25.1 µM (active).
For the molecule `O=C(CCNC(=O)Cn1ccc2ccccc2c1=O)NCCCN1CCN(c2ccc(F)cc2)CC1`, the AC50 entry is “inactive”.
Regarding `CCCCN1CCCC[C@H]1C(=O)Nc1c(C)cccc1C`, the AC50 is 5.01 µM (active).
Turning to `N#Cc1c(NC(=O)CCN2C(=O)c3ccccc3C2=O)oc(-c2ccccc2)c1-c1ccccc1`, the AC50 is 2.24 µM (active).
Take `Cc1ccc(-c2csc(C(C#N)=C3CCCC3)n2)cc1`: the AC50 was 3.55 µM (active).
The same measure, in the same setting: the entry for `Cc1c(NC(=O)C2CCN(S(=O)(=O)c3ccc(Cl)cc3)CC2)c(=O)n(-c2ccccc2)n1C` is “inactive”.
Still for that read-out and setting: the result for `COc1ccc(C(C(=O)NC2CCCCC2)N(C(=O)c2sc(C)nc2C)c2ccc(OC)cc2)cc1` (stereo not given) reads “inactive”; that for `COc1ncc2nc(-c3cccs3)c(=O)n(-c3ccccc3)c2n1`, 2 µM (active).
For `Cc1ccccc1-c1nccc(NCCN2CCOCC2)n1`, the AC50 was 5.01 µM (active).
Regarding `CC(C)(C)NC[C@@H](O)c1ccc(O)c(CO)n1`, the activity, negative = inhibition was 10.1% [at 2.29 µM].
As for `CC1=NN(c2ccccc2)C(=O)C1`, the AC50 is 12.6 µM (active).
Same read-out and setting: the figure for `CC1=c2c(oc3cc(O)c(Nc4c(C)cc(O)cc4O)c(C)c23)=CC(=O)C1=Nc1c(C)cc(O)cc1O` is 3.16 µM (active).
On to `Oc1c(Cl)cc(CN(Cc2cc(Cl)c(O)c(Cl)c2)C2CCCCC2)cc1Cl`, for which the activity, negative = inhibition was 11.3% [at 2.29 µM].
`O=C(O)CCC(=O)Nc1ccc(C(=O)N2CCCCC2)cc1`: the AC50 result is “inactive”.
As to `CC(C)c1cc(C(F)(F)F)nc(NNc2nc(C(C)C)cc(C(F)(F)F)n2)n1`, the activity, negative = inhibition was -41.5% [at 11.4 µM].
In the case of `COc1ccccc1CNc1cc(-c2ccoc2)ncn1`, the AC50 was 15.8 µM (active).
Turning to `Cc1cccc(OCCCC(=O)Nc2ccccc2C(F)(F)F)c1`, the AC50 is 11.2 µM (active).
As to `Cc1cc(C2C(C#N)=C(N)Oc3n[nH]c(C)c32)c(C)s1` (stereo not given), the AC50 was 15.8 µM (active).
The same measure, in the same setting: the figure for `O=C(CSCc1c(Cl)cccc1Cl)NCc1cccnc1` is 5.01 µM (active).
Take `Cc1ccc(NC(=O)CN2C(=O)N/C(=C/c3ccc(C)o3)C2=O)cc1`: the AC50 result is “inactive”.
Consider `CC1CC(=O)c2cnc(N)nc2C1` (stereo not given), for which the AC50 entry is “inactive”.
Consider `CC1(C)[C@@H]2CC[C@]1(CC(=O)O)[C@H](Cl)C2`, for which the activity, negative = inhibition was -14.2% [at 11.4 µM].
As for `Cc1ccc(CNC(=O)C2CCC(=O)N2C2CCCCC2)cc1` (stereo not given), the AC50 result was “inactive”.
As for `O=C(Nc1cccc(-c2nc3ccccc3s2)c1)c1ccc2c(c1)OCO2`, the AC50 was 2 µM (active).
With `COc1ccc(-n2cccc2C=O)cc1OC`, the AC50 was 14.1 µM (active).
With `O=C(NNC(=O)c1ccncc1)c1ccncc1`, the activity, negative = inhibition is -7.18% [at 11.4 µM].
With `c1ccc2cc(C3=NCCN3)ncc2c1`, the half-maximal activity concentration (AC50) was 0.501 µM (active).
Turning to `CCc1c(C(=O)O)[nH]c2ccc(Br)cc12`, the AC50 was 5.01 µM (active).
Consider `CCCn1c(N)c(C(=O)CSc2nc(C)cs2)c(=O)n(C)c1=O`, for which the AC50 was 15.8 µM (active).
With `O=C(c1csnn1)N1CCC2(CC1)CN(c1ccncc1)C2`, the AC50 result is “inactive”.
Still for that read-out and setting: the result for `CCOc1ccc(NC(=O)N2CCC(c3ccc(C)cc3)C2)cc1` (stereo not given) reads “inactive”; that for `CCn1c(SCC(=O)Nc2ccccc2C(=O)OC)nnc1-c1ccc(N)cc1`, 14.1 µM (active).
On to `O=C(N/N=C/c1ccc(Cl)cc1Cl)Nc1ccccc1`, for which the AC50 was 1 µM (active).
For `O=C1C[C@@H](O)[C@@H](O)[C@H]2[C@@H]3C(=O)N(Cc4ccccc4)C(=O)[C@@H]3CC[C@H]12`, the activity, negative = inhibition was 7.93% [at 11.4 µM] and -5.24% [at 11.4 µM].
For the molecule `CCN(CCO)C[C@H]1CCC[C@H]2CCCC[C@@H]21`, the AC50 is 5.01 µM (active).
As for `Cc1ccccc1NC(=O)OCc1cn(-c2ccc(Cl)cc2)nn1`, the AC50 is 0.447 µM (active).
Same read-out and setting: the entry for `COC(=O)N1CCC2(CC1)CCN(c1cccc(-c3ccccc3)c1)CC2` is “inactive”.
For `CCOC(=O)CC1C(=O)NCCN1S(=O)(=O)c1ccccc1Cl` (stereo not given), the AC50 entry is “inactive”.
Same read-out and setting: the result for `Cc1[nH]nc(N2CCCCCC2)c1[N+](=O)[O-]` reads 2 µM (active); that for `CC(Oc1ccc(Cl)cc1Cl)C(=O)/C=C/N(C)C` (stereo not given), 7.08 µM (active); that for `CN(C)Cc1ccccc1-c1cc(-n2ccnc2)ncn1`, 5.01 µM (active).
Regarding `C/C(CCN1CCCCc2nc(C)c(C)cc21)=N\O[C@@H](C)c1cc(-c2c(C)cc(C)cc2C)no1`, the activity, negative = inhibition is 2.23% [at 11.4 µM].
Turning to `CCN1C(=O)[C@H]2[C@@H]3[C@H](O)[C@H](O)CC(=O)[C@H]3CC[C@H]2C1=O`, the activity, negative = inhibition was -11.3% [at 11.4 µM] and -4.71% [at 11.4 µM].
`O=C(O)/C=C\c1ccc(O)c(O)c1`: the AC50 entry was “inactive”.
With `O=C(c1cccc(F)c1)N1CCC2(CC1)CCN(c1ccc(-c3ccccc3)cc1)CC2`, the AC50 entry was “inactive”.
Take `Nc1c(OCC(=O)O)ccc2cc(S(=O)(=O)O)ccc12`: the activity, negative = inhibition is -5.41% [at 11.4 µM].
In the case of `CCOC(=O)CSC1=NC(=O)/C(=C\c2ccc(OC(C)=O)cc2)S1`, the AC50 was 25.1 µM (active).
Still for that read-out and setting: the result for `CCOC(=O)CN(c1ccccn1)S(=O)(=O)c1ccccc1` reads 14.1 µM (active); that for `CC(=O)c1ccc(NC(=O)C2(c3ccccc3)CCOCC2)cc1`, “inactive”.
Still for that read-out and setting: the figure for `COCCn1c(=O)c(-c2ccc(Cl)cc2)nc2cncnc21` is 0.2 µM (active); for `CCOC(=O)n1c(=O)n(Cc2c(Cl)cccc2Cl)c2ccccc21` it is 14.1 µM (active); for `Cc1cccc(N=C2NN=C(c3ccc4c(c3)OCCO4)CS2)c1` it is 14.1 µM (active).
Regarding `O=C(Nc1ccc(-n2nncc2-c2ccco2)cc1)c1cc2ccccc2oc1=O`, the AC50 entry was “inactive”.
`CCc1nc(N[C@H](C(=O)O)C(C)CC)c2oc3ccccc3c2n1` (stereo not given in full): the AC50 entry is “inactive”.
For `CCOC(=O)C(C)Sc1ncc(OC)c(Sc2ccc(Cl)cc2)n1` (stereo not given), the AC50 is 12.6 µM (active).
As for `COc1cccc([C@@H]2Oc3ccc(OC)cc3/C(=N/OC[C@@H](C)[C@H](OCc3ccccc3)C(C)C)[C@@H]2O)c1`, the activity, negative = inhibition was -6.71% [at 11.4 µM].
As to `CN(Cc1ccco1)c1ncnc2ccc(-c3ccccc3C#N)cc12`, the AC50 is 1 µM (active).
Turning to `O=C(c1ccco1)N1CCC[C@@]2(CCN(c3cccc(-c4ccccc4)c3)C2)C1`, the AC50 is 15.8 µM (active).
On to `CC(=O)OC[C@H]1O[C@@H](CCO/N=C2/[C@H]3O[C@@H]3[C@@H](O)[C@H]3[C@H]2CCn2c(=O)n(-c4ccccc4)c(=O)n23)C=C[C@@H]1OC(C)=O`, for which the activity, negative = inhibition is -3.93% [at 11.4 µM].
On the same count and under the same terms, the result for `O=C1[C@H]2[C@H]3[C@H](O)[C@H](O)C/C(=N/OC[C@@H](O)COCc4ccco4)[C@H]3CC[C@@H]2C(=O)N1Cc1ccccc1` reads -10.7% [at 11.4 µM].
On to `CN(Cc1ccco1)c1ncnc2ccc(-c3ccoc3)cc12`, for which the AC50 is 2.51 µM (active).
As for `Cc1cc(=O)oc(C)c1C(=O)Nc1ccc(Cl)cn1`, the AC50 entry is “inactive”.
Take `CCc1nc(N2CCC3(CC2)OCCO3)c2nnn(Cc3ccccc3Cl)c2n1`: the AC50 was 7.08 µM (active).
For `Cc1sc2c(c1C)c(=O)n(-c1ccccc1)c1nnc(C)n21`, the AC50 result is “inactive”.
Take `COn1c(SC(C)C)nc2ccccc2c1=O`: the AC50 is 0.708 µM (active).
Take `C=CC[C@H](N)C(=O)O`: the AC50 result was “inactive”.
Take `CCOC(=O)c1ccc(NC(=O)C2CCCO2)cc1` (stereo not given): the AC50 was 2.51 µM (active).
Take `CCOC(=O)N1CCN(c2nc(-c3ccco3)cc(C(F)(F)F)n2)CC1`: the AC50 is 0.501 µM (active).
For `Cc1ccc(/C=N/NC(=O)C2CCN(Cc3ccc(F)cc3Cl)CC2)o1`, the AC50 result is “inactive”.
The same measure, in the same setting: the result for `COc1ccc(-n2ccnc2SCC(=O)Nc2ccccc2)cc1` reads 12.6 µM (active).
In the case of `O=C(CNC(=O)/C(=C\c1ccccc1)NC(=O)c1ccc(Br)cc1)OCc1ccccc1`, the AC50 entry is “inactive”.
Same read-out and setting: the entry for `O=C(Nc1cccc(F)c1)N1CC2(CCN(C(=O)c3cnccn3)CC2)C1` is “inactive”; for `CN(C)S(=O)(=O)Oc1ccsc1C(=O)Nc1ccc(Cl)cc1` it is 0.891 µM (active); for `COc1cccc(NC(=O)CSc2nnc(CN3CCOCC3)n2C)c1` it is “inactive”.
Turning to `Cc1nc(N=Nc2ccc(S(=O)(=O)O)cc2S(=O)(=O)O)c(COP(=O)(O)O)c(C=O)c1O`, the AC50 entry was “inactive”.
Regarding `CCCCN1C(=O)NC(NC(=O)c2ccco2)(C(F)(F)F)C1=O` (stereo not given), the AC50 entry is “inactive”.
In the case of `CNc1ncnc2c1ncn2[C@@H]1O[C@H](CO)[C@@H](O)[C@@H]1O`, the AC50 result is “inactive”.
As to `COc1cc(CNCCc2ccccc2)ccc1OCC(=O)NC(C)(C)C`, the AC50 entry was “inactive”.
Turning to `NCc1ccc(S(N)(=O)=O)cc1`, the AC50 result is “inactive”.
`Cc1noc(C)c1C(=O)N1CCC2(CCN(C(=O)Nc3ccccc3)CC2)CC1`: the AC50 result was “inactive”.
Regarding `O=[N+]([O-])c1ccc2nc(-c3ccc(Cl)cc3)n(OCc3ccccc3)c2c1`, the AC50 was 2.51 µM (active).

Broadly, the AC50 is the midpoint of the concentration-response curve, whichever way the signal moves.

The record behind these values is PubChem BioAssay AID1851 (National Center for Advancing Translational Sciences (NCATS), 2009).
